Test: small-molecule microarray binders of probe aXIP, primary screen, biochemical, NeuroSMM set, 635/667 nm fluorescence (AID 1119);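 also: probe is the protein aXip251-270 applied at 1 µg/mL to compound-printed slides; binding of probe to printed compounds measured as 667 nm fluorescence plus signal to noise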
Conditions: higher = more signal, called active from +8 up or from −8 down

Composite Z-score, inactive:
COCC#Cc1ccc([C@@H]2N[C@H](C(=O)O)CC[C@H]2C)cc1 -0.165
C#CCCCON=C1[C@H]2CCn3c(=O)n([C@@H](CC)c4ccccc4)c(=O)n3[C@H]2[C@H](O)[C@@H]2O[C@H]12 -0.15
O=C1CCCC=C1C(O)C1CCCCC1 (stereo unspecified) -0.0549
C[C@@H](c1ccccc1)N1C(=O)[C@H]2[C@H]3[C@H](O)[C@H](O)CC(=NOC[C@@H](O)COCc4ccco4)[C@H]3CC[C@H]2C1=O -0.0004
CCOC(=O)[C@H](CC(C)C)NC(=O)CCC1CC(OC(=O)NCCc2ccc(F)cc2)CC2(CCCC(COC(=O)NCc3cccc4ccccc34)O2)O1 (stereo partly specified) -0.275
COC(=O)[C@H](C)NC(=O)CCC1CC(OC(=O)NCCc2ccc(F)cc2)CC2(CCCC(COC(=O)NCCc3ccccc3OC)O2)O1 (stereo partly specified) 0.353
CCOC(=O)CCN1C(=O)[C@H]2[C@H]3[C@H](O)[C@H](O)CC(=NOCC(C)C)[C@@H]3CC[C@H]2C1=O 0.544
CC[C@@H](c1ccccc1)n1c(=O)n2n(c1=O)[C@H]1[C@H](O)[C@@H]3O[C@@H]3C(=NOCc3ccccc3)[C@H]1CC2 -0.558
COc1ccc(O[C@H]2C=C[C@@H](c3ccccc3)O[C@@H]2CON=C(C)CCN2CCCc3nc(C)c(C)cc32)cc1 0.528
COC(OC)[C@@H](C)[C@H](OC)[C@@H](C)[C@H](OC)c1ccccc1 0.273
CC(CCN1CCc2nc(-c3ccccc3)c(-c3ccccc3)cc2C1)=NO[C@@H](C)c1cc(-c2c(C)cc(C)cc2C)no1 0.0956
CO[C@H]1COC(=O)CCC[C@H](C)[C@H](OC)COC(=O)CC=C[C@@H]1C -0.348
COC(=O)[C@H](CCSC)NC(=O)CC=C[C@@H](C)CO -0.131
C[C@H]1CC[C@@H](C(=O)O)N[C@@H]1c1cccc(N2CCCC2=O)c1 -0.38
C#CCCCON=C1C[C@@H](O)[C@@H](O)[C@@H]2[C@@H]3C(=O)N([C@@H](C)c4ccccc4)C(=O)[C@@H]3CC[C@@H]12 -0.51
COC(=O)[C@H](C)NC(=O)CCC1CC(OC(=O)NCc2ccc3c(c2)OCO3)CC2(CCCC(COC(=O)NCc3ccccc3)O2)O1 (stereo partly specified) 0.264
CCOC(=O)CCN1C(=O)[C@H]2[C@H]3[C@H](O)[C@H](O)CC(=NNC(=O)OCC)[C@H]3CC[C@H]2C1=O -0.17
CC(C)(C)N1C(=O)[C@H]2[C@@H]3C(=CC[C@H]2C1=O)C(=O)[C@H]1O[C@H]1[C@H]3O 0.321
O=C1[C@H]2[C@H]3[C@H](O)[C@H](O)CC(=NO[C@@H]4O[C@H](CO)[C@@H](O)[C@H](O)[C@H]4O)[C@@H]3CC[C@H]2C(=O)N1C1CCCCC1 0.178
COc1ccc(COC(=O)NN=C2C[C@@H](O)[C@@H](O)[C@@H]3[C@@H]4C(=O)N([C@@H](C)c5ccccc5)C(=O)[C@@H]4CC[C@@H]23)cc1 -0.228
COc1ccc(COC(=O)NN=C2C[C@@H](O)[C@@H](O)[C@@H]3[C@@H]4C(=O)N(Cc5ccccc5)C(=O)[C@@H]4CC[C@@H]23)cc1 -0.185
CC(C)[C@@H](OCc1ccccc1)[C@H](C)C=NO[C@@H](C)c1cn([C@H](CO)Cc2ccccc2)nn1 -0.0527
CCOC(=O)[C@H](Cc1ccccc1)NC(=O)CCC1CC(OC(=O)NCc2ccc3c(c2)OCO3)CC2(CCCC(COC(=O)NCCOc3ccccc3)O2)O1 (stereo partly specified) -0.344
COC(=O)[C@H](C)NC(=O)CCC1CC(OC(=O)NCc2ccc3c(c2)OCO3)CC2(CCCC(COC(=O)NCCCN3CCCC3=O)O2)O1 (stereo partly specified) 0.3
O=C(NN=C1C[C@@H](O)[C@@H](O)[C@@H]2[C@@H]3C(=O)N(Cc4ccc5c(c4)OCO5)C(=O)[C@@H]3CC[C@@H]12)OCc1ccccc1 0.536
CCN1C(=O)[C@H]2[C@H]3[C@H](O)[C@H](O)CC(=NOCC[C@@H]4C=C[C@H](OC(C)=O)[C@@H](COC(C)=O)O4)[C@@H]3CC[C@H]2C1=O 0.501
COC(=O)[C@H](C)NC(=O)CCC1CC(OC(=O)NCc2ccc3c(c2)OCO3)CC2(CCCC(COC(=O)NCCC(C)C)O2)O1 (stereo partly specified) -0.436
CO[C@H]1COC(=O)CC=C[C@H](C)[C@H](OC)COC(=O)[C@@H](C)NC(=O)CC=C[C@@H]1C -0.347
O=C1C=C[C@@H](O)[C@@H]2[C@@H]3C(=O)N(Cc4ccccc4)C(=O)[C@@H]3CC[C@@H]12 -0.5
CCOC(=O)[C@H](Cc1ccccc1)NC(=O)CCC1CC(OC(=O)NCc2ccc3c(c2)OCO3)CC2(CCCC(COC(=O)NCCc3ccc(Cl)cc3)O2)O1 (stereo partly specified) 0.264
COc1ccc(-c2cnnc(CCCn3ccnc3-c3ccccc3)n2)cc1 0.391
CCOC(=O)NN=C1C[C@@H](O)[C@@H](O)[C@@H]2[C@@H]3C(=O)N(c4ccc(F)cc4F)C(=O)[C@@H]3CC[C@H]12 -0.623
C#CCCCON=C1C[C@@H](O)[C@@H](O)[C@@H]2[C@@H]3C(=O)N(CC)C(=O)[C@@H]3CC[C@H]12 0.52
C[C@H]1CC[C@@H](C(=O)O)N[C@@H]1c1ccc(C#Cc2ccccc2)cc1 0.142
COC(=O)[C@H](C)NC(=O)CCC1CC(OC(=O)NCc2cccc3ccccc23)CC2(CCCC(COC(=O)NCc3ccccc3)O2)O1 (stereo partly specified) 0.142
CC(=O)OC[C@H]1O[C@H](CC=NOC[C@@H](O)[C@H]2O[C@@H]3OC(C)(C)O[C@@H]3[C@H]2O)C=C[C@@H]1OC(C)=O 0.0765
